Experimental findings from PubChem BioAssay (EPA / NIEHS) are described below.

The source holds several records for some structures; these can differ, active in one and inactive in another. Activity calls are given as the source filed them. How the source made its calls: active means hit-call score of the fitted dose curve at least 0.9, where 1 is the maximum; inactive means score below 0.9.

Signal transducer and activator of transcription 3 (Homo sapiens), sequence (P40763 whole entry, looked up): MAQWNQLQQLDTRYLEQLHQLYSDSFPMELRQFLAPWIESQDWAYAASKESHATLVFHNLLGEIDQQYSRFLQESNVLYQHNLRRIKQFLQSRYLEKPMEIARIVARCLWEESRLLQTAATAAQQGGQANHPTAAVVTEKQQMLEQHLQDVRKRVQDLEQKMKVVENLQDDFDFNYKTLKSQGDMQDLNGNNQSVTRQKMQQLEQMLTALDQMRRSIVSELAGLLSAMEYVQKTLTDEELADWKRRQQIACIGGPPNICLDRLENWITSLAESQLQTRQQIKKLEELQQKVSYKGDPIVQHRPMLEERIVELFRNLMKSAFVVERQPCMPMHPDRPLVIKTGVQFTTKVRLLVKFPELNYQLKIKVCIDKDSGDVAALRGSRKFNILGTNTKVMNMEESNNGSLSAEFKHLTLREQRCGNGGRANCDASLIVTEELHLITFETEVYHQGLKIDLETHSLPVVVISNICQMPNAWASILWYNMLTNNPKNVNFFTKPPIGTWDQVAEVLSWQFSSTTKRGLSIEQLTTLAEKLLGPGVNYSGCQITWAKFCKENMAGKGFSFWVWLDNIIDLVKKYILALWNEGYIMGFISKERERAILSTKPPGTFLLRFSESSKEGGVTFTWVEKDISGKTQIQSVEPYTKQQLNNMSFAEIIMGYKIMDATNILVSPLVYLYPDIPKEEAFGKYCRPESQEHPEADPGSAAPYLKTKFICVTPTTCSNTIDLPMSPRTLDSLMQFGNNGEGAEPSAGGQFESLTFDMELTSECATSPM

In this test the target is Signal transducer and activator of transcription 3 (Homo sapiens) (UniProt P40763). Briefly: ATG_STAT3_CIS: Attagene CIS-FACTORIAL HepG2 Assay for human Signal Transducer and Activator of Transcription 3 (STAT3) (AID 2282963). Conditions: HepG2, Attagene cis-factorial STAT3 reporter transcription; actives raise or lower the signal. The procedure:
ATG_CIS is a cell-based, multiplexed-readout assay that uses HepG2, a human liver cell line, with measurements taken at 24 hours after chemical dosing in a 24-well plate.ATG_STAT3_CIS is one of 52 assay component(s) measured or calculated from the ATG_CIS assay. It is designed to make measurements of mRNA induction, a form of inducible reporter, as detected with fluorescence intensity signals by Reverse transcription polymerase chain reaction (RT-PCR) and Capillary electrophoresis technology.Data from the assay component ATG_STAT3_CIS was analyzed into 1 assay endpoint. This assay endpoint, ATG_STAT3_CIS, was analyzed with bidirectional fitting relative to DMSO as the negative control and baseline of activity. Using a type of inducible reporter, measures of mRNA for gain or loss-of-signal activity can be used to understand the reporter gene at the transcription factor-level as they relate to the gene STAT3. Furthermore, this assay endpoint can be referred to as a primary readout, because this assay has produced multiple assay endpoints where this one serves a reporter gene function. To generalize the intended target to other relatable targets, this assay endpoint is annotated to the dna binding intended target family, where the subfamily is stat protein.
Human liver HepG2 cells are transiently transfected with multiple reporter transcription units (MRTUs) in 6-well plates using FuGene 6 reagent (Roche; 3 ml FuGene/1 mg DNA). The MRTU constructs are regulated by a cis-regulating element (promoter). […] A major difference between the CIS and TRANS system is that in CIS activities of endogenous TFs are measured, whereas the TRANS assay evaluates changes in activities of exogenous, chimeric NR-Gal4 proteins. […] At the end of 24 hour incubation, total RNA was isolated using TriZol reagent (Invitrogen). The isolated RNA is then reverse-transcribed using oligo(dT) primer and Mo-MLV reverse transcriptase (Invitrogen) with DNAse I (Ambion) treatment for 30 min. The one-tenth of the produced cDNA was amplified by PCR using Taq DNA polymerase (Invitrogen) and two reporter sequence-specific primers. The PCR products were fluorescently labeled by primer extension with 6-arboxyfluorescein (6-FAM) 5'-labeled reporter sequence-specific primer (2 min at 95 C, 20 s at 68 C and 10 min at 72 C) and these products were digested with 5U of HpaI (New England Biolabs) for 2h at 37 C. The fragments were purified using Qiaquick PCR columns (Qiagen), analyzed on an ABI 3130xL genetic analyzer (Applied Biosystems) with peak positions identified by using a set of X-rhodamine (ROX)-labeled MapMarker1000 molecular weight standards (BioVentures). The raw capillary electrophoresis data was processed using Attagraph software (Attagene).
Consider `C[Si](Cn1cncn1)(c1ccc(F)cc1)c1ccc(F)cc1`, for which the compound was classed as inactive.

As to `CC(COc1ccc(Oc2ccccc2)cc1)Oc1ccccn1` (stereo not given), the compound was called inactive.

Consider `CNC(=O)ON=C(SC)C(=O)N(C)C`, for which the compound was called inactive.

Consider `CCOP(=S)(OCC)Oc1cc(C)nc(C(C)C)n1`, for which the result was inactive.

Consider `CCNc1nc(Cl)nc(NC(C)(C)C#N)n1`, for which the result was inactive.

For `CCCCOC(=O)c1ccccc1C(=O)O`, the compound was called inactive.

`CNC(=O)ON=C(C)SC`: the call was inactive.

`CC(C)N(C(=O)SCC(Cl)=C(Cl)Cl)C(C)C`: the result was inactive.

On to `FC(F)C(F)(F)OCC(Cn1cncn1)c1ccc(Cl)cc1Cl` (stereo not given), for which the compound was classed as inactive.

Regarding `Nc1nc(N)nc(NC2CC2)n1`, the call was inactive.

With `C[N+]1(C)CCCCC1`, the compound was called inactive.

Consider `S=C1NCCN1`, for which the result was inactive.

Consider `COP(=O)(OC)C(O)C(Cl)(Cl)Cl` (stereo not given), for which the result was inactive.

On to `N#CSCSC#N`, for which the result was inactive.

With `CCc1cccc(C)c1N(C(=O)CCl)C(C)COC` (stereo not given), the outcome was inactive.

`COP(=O)(NC(C)=O)SC` (stereo not given): the compound was called inactive.

Consider `C=C(C)[C@H]1Cc2c(ccc3c2O[C@@H]2COc4cc(OC)c(OC)cc4[C@@H]2C3=O)O1`, for which the compound was called inactive.

Turning to `C#CC(C)(C)NC(=O)c1cc(Cl)cc(Cl)c1`, the compound was classed as inactive.

As to `COP(=O)(OC)OC(Br)C(Cl)(Cl)Br` (stereo not given), the outcome was inactive.

Usually AC50 stands for the concentration at which the activity in the assay is half-maximal. Regarding `O=[N+]([O-])c1cc(C(F)(F)F)c(Cl)c([N+](=O)[O-])c1Nc1ncc(C(F)(F)F)cc1Cl`, the AC50 was 19.1 µM (active) and the compound was called inactive.

Consider `CCCCOC(=O)[C@@H](C)Oc1ccc(Oc2ccc(C#N)cc2F)cc1`, for which the call was inactive.

As to `Cc1ccn2nc(S(=O)(=O)Nc3c(F)cccc3F)nc2n1`, the compound was classed as inactive.

Regarding `CNc1cnn(-c2cccc(C(F)(F)F)c2)c(=O)c1Cl`, the call was inactive.

Take `CCOC(=O)CC(SP(=O)(OC)OC)C(=O)OCC` (stereo not given): the outcome was inactive.

For `CN(C)NC(=O)CCC(=O)O`, the compound was classed as inactive.

For the compound `CC(Oc1cccc(Cl)c1)C(=O)O` (stereo not given), the outcome was inactive.

Take `CCCCSP(=O)(SCCCC)SCCCC`: the AC50 is 50 µM (active).

In the case of `CCCOCC(=Nc1ccc(Cl)cc1C(F)(F)F)n1ccnc1`, the result was inactive.

Regarding `CCC(=O)Nc1ccc(Cl)c(Cl)c1`, the outcome was inactive.

In the case of `CCCCN(CC)c1c([N+](=O)[O-])cc(C(F)(F)F)cc1[N+](=O)[O-]`, the compound was called inactive.

On to `C#CCC1=C(C)C(OC(=O)C2C(C=C(C)C)C2(C)C)CC1=O` (stereo not given), for which the outcome was inactive.

For the compound `CN(C)C(=O)Nc1cccc(C(F)(F)F)c1`, the outcome was inactive.

Regarding `CSC1=N[C@@](C)(c2ccccc2)C(=O)N1Nc1ccccc1`, the compound was classed as inactive.

For the compound `COc1cccc(C(=O)NN(C(=O)c2cc(C)cc(C)c2)C(C)(C)C)c1C`, the compound was called inactive.

Take `O=c1ccc(=O)[nH][nH]1`: the outcome was inactive.

In the case of `CON=C(C(=O)OC)c1ccccc1CON=C(C)c1cccc(C(F)(F)F)c1`, the compound was called inactive.

Regarding `CN1COCN(Cc2cnc(Cl)s2)C1=N[N+](=O)[O-]`, the compound was called inactive.

As for `COc1cc(OC)nc(Sc2cccc(Cl)c2C(=O)O)n1`, the compound was classed as inactive.

As for `Cc1cc(C2CC2)nc(Nc2ccccc2)n1`, the outcome was inactive.
